Results on one sequence are retold here after publication PMC7862700, “An all-to-all approach to the identification of sequence-specific readers for epigenetic DNA modifications on cytosine”.

Common to all, as to test: DAPPL (digital affinity profiling via proximity ligation, sequencing); 10 mM Tris-HCl pH 7.5, 50 mM NaCl, 1 mM DTT, 4% glycerol, room temperature, 30 min; GST-TFs on glutathione beads, 16-mer random dsDNA library, 0.1% formaldehyde crosslink after washing; high values mean tight binding
The target of assay [1] is T1, FEV (Homo sapiens, UniProt Q99581 1-238).
T1 sequence: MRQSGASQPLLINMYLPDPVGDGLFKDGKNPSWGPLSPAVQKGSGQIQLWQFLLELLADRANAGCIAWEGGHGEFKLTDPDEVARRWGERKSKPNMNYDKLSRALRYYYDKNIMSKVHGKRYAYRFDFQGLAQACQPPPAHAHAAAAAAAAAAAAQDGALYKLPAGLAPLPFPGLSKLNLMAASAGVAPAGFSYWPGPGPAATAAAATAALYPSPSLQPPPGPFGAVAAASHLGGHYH
The settings on record: protein: recombinant; tags: N-terminal GST; dsDNA, one strand shown. In outline: (§1)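 A tag-only sample was pooled with DNA-barcoded human transcription factors that had been expressed in yeast as GST fusions and captured on glutathione beads. The pools were incubated for 30 min at room temperature with 200 nmole of a random double-stranded 16-mer DNA library in Tris/NaCl/DTT/glycerol buffer, then washed, crosslinked with 0.1% formaldehyde, proximity-ligated (BsaI/T4 ligase, 1 h, 37 °C), PCR-amplified and sequenced on an Illumina NextSeq500. Binding signal is each hexamer's read frequency for a factor divided by its frequency for the tag-only sample.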

Assay [2] addresses ETV5 (Homo sapiens, UniProt P41161 1-510). The settings on record: protein: recombinant; tags: N-terminal GST; dsDNA, one strand shown. In outline:
as §1

Assay [3] deals with HSF1 (Homo sapiens, UniProt Q00613 1-529). The settings on record: protein: recombinant; tags: N-terminal GST; chain copies: 3; dsDNA, one strand shown. In a few lines: as §1
Sequence of HSF1 (Q00613 whole entry): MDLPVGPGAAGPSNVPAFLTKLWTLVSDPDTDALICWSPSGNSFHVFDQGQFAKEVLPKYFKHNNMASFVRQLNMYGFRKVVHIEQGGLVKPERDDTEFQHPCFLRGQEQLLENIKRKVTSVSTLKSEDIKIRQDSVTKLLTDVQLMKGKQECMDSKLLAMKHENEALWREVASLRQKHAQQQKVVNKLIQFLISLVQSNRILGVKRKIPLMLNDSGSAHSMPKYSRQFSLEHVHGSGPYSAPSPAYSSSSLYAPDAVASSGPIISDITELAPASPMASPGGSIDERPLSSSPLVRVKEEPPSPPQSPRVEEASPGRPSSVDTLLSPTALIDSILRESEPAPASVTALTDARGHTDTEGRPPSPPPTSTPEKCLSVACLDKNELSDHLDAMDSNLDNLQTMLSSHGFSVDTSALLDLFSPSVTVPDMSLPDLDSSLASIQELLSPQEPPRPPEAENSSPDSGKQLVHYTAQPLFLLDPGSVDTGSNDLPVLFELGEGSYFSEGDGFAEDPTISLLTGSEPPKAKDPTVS
For assay [4], the target named is T2, SPIC (Homo sapiens, UniProt Q8N5J4 1-248).
T2 sequence: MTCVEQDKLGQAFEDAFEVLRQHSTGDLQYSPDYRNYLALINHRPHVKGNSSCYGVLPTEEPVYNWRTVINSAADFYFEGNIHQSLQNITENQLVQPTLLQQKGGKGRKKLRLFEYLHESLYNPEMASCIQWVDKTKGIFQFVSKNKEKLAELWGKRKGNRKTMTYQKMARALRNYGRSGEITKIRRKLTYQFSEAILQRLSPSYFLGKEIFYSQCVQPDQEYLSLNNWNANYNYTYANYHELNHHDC
The settings on record: protein: recombinant; tags: N-terminal GST; dsDNA, one strand shown. In outline:
as §1

Assay [5] addresses ELF4 (Homo sapiens, UniProt Q99607 1-663). The settings on record: protein: recombinant; tags: N-terminal GST; dsDNA, one strand shown. In outline: as §1
The target in assay [6] is T3, ELK4 (Homo sapiens, UniProt P28324-2 1-405).
T3 sequence: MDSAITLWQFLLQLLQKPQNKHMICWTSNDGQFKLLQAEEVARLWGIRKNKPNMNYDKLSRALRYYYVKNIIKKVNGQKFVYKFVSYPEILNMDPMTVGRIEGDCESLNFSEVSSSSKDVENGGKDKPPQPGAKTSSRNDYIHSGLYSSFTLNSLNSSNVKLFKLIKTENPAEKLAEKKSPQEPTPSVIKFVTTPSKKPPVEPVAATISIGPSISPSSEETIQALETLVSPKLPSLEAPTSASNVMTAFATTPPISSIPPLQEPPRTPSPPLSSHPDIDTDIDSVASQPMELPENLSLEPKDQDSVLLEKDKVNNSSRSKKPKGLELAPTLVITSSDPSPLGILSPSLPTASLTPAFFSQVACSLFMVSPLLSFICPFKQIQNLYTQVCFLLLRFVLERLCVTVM
The conditions noted are these: protein: recombinant; tags: N-terminal GST; dsDNA, one strand shown. In outline:
as §1

For assay [7], the target named is T4, ETV2 (Homo sapiens, UniProt O00321 1-342).
T4 sequence: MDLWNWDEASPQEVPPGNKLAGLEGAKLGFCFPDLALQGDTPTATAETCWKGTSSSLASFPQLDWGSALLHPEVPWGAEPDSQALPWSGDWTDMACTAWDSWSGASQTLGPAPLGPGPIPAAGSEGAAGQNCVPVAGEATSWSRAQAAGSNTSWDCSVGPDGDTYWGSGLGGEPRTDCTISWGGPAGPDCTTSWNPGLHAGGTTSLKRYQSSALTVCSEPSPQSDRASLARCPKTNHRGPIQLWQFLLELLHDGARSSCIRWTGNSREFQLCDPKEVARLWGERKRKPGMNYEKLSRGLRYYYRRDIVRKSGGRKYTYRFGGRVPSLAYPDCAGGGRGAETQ
The conditions noted are these: protein: recombinant; tags: N-terminal GST; dsDNA, one strand shown. In outline: as §1

Assay [8] has as its target T5, ELF3 (Homo sapiens, UniProt P78545 1-371).
T5 sequence: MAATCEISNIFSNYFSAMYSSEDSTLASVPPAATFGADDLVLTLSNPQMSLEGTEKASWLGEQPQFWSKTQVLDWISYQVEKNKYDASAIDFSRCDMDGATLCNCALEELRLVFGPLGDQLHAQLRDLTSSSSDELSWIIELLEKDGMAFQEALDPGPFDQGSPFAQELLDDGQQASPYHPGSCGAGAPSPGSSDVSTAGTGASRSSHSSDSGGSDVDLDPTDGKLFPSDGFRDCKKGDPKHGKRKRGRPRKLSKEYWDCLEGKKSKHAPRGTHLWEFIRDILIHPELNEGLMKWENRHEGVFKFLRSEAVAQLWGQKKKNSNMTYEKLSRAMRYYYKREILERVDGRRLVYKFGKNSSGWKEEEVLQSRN
The conditions noted are these: protein: recombinant; tags: N-terminal GST; dsDNA, one strand shown. In outline:
as §1

Assay [9] concerns the target CRX (Homo sapiens, UniProt O43186 1-299). The settings on record: protein: recombinant; tags: N-terminal GST; dsDNA, one strand shown. In a few lines:
as §1

Assay [10] concerns the target ETV1 (Homo sapiens, UniProt P50549 1-477). The settings on record: protein: recombinant; tags: N-terminal GST; dsDNA, one strand shown. In a few lines:
as §1

Assay [11] addresses T6, ERF (Homo sapiens, UniProt P50548 1-548).
T6 sequence: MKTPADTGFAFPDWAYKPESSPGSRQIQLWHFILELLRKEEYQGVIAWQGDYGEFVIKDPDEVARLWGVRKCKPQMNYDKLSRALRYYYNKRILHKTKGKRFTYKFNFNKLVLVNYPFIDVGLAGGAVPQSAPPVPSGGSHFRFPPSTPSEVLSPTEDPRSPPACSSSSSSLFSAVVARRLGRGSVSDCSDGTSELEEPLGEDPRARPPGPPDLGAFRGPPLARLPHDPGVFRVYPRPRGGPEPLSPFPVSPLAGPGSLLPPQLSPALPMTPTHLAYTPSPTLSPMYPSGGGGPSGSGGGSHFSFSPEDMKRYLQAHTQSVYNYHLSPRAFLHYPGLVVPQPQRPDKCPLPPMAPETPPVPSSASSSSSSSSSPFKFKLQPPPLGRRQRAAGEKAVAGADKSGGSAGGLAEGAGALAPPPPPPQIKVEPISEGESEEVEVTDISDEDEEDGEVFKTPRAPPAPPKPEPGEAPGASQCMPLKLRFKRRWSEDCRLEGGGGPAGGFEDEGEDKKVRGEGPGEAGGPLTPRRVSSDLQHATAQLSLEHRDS
The conditions noted are these: protein: recombinant; tags: N-terminal GST; dsDNA, one strand shown. In a few lines:
as §1

Assay [12] has as its target T7, ETV3L (Homo sapiens, UniProt Q6ZN32 1-361).
T7 sequence: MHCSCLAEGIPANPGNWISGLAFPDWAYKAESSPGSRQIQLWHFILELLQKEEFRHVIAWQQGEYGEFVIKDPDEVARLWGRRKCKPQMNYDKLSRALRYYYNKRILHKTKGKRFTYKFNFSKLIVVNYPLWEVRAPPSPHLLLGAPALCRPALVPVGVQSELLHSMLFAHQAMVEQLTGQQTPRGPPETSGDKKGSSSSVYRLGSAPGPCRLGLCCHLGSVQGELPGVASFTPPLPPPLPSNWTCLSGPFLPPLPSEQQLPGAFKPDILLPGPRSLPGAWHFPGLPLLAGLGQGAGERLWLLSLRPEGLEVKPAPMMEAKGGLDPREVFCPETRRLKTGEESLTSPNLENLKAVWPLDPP
The settings on record: protein: recombinant; tags: N-terminal GST; dsDNA, one strand shown. In a few lines: as §1

Assay [13] concerns the target T8, ETS2 (Homo sapiens, UniProt P15036 1-469).
T8 sequence: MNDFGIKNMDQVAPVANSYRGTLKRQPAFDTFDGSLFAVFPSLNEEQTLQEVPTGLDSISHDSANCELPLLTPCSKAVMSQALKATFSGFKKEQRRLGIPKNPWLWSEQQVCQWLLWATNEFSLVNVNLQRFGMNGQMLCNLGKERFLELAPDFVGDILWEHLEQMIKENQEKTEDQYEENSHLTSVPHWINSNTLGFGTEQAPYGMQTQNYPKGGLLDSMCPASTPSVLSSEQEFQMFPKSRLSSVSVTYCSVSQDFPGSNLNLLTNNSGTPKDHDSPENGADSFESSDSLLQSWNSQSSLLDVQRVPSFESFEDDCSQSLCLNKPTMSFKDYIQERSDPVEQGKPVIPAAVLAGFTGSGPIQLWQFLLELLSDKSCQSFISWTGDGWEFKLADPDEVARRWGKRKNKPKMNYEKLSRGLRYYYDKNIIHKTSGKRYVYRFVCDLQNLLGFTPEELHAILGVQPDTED
The settings on record: protein: recombinant; tags: N-terminal GST; dsDNA, one strand shown. In a few lines:
as §1

Assay [14] has as its target T9, SPDEF (Homo sapiens, UniProt O95238 1-335).
T9 sequence: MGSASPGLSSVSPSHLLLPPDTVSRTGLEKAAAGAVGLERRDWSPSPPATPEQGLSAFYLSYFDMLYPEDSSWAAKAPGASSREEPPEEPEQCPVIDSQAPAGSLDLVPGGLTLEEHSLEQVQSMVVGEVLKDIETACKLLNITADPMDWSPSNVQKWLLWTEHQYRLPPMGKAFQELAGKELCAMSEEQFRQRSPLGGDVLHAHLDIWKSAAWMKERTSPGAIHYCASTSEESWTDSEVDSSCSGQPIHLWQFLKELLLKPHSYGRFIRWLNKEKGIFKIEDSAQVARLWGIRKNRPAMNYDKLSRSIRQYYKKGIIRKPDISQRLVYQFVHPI
The conditions noted are these: protein: recombinant; tags: N-terminal GST; dsDNA, one strand shown. In outline: as §1

In assay [15] the target is T10, ETV7 (Homo sapiens, UniProt Q9Y603 1-341).
T10 sequence: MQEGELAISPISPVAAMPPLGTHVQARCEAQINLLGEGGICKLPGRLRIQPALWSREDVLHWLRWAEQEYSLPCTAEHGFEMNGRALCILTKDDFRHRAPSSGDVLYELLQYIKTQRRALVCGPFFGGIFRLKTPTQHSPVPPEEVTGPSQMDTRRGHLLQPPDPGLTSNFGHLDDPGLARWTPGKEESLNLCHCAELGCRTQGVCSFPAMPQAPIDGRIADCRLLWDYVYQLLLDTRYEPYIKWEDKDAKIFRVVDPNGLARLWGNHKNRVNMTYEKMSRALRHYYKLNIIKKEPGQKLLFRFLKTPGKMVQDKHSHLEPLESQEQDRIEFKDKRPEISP
The conditions noted are these: protein: recombinant; tags: N-terminal GST; dsDNA, one strand shown. In a few lines: as §1

The target in assay [16] is T11, ELF5 (Homo sapiens, UniProt Q9UKW6-2 1-255).
T11 sequence: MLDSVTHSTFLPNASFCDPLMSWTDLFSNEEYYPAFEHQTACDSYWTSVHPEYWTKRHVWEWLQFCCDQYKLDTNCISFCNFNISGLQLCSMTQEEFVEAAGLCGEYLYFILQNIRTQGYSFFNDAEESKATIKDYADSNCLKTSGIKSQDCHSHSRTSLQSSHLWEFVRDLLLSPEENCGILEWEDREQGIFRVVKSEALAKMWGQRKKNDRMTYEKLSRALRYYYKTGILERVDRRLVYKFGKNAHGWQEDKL
The settings on record: protein: recombinant; tags: N-terminal GST; dsDNA, one strand shown. In outline:
as §1

The target in assay [17] is T12, ETV3 (Homo sapiens, UniProt P41162-2 1-143).
T12 sequence: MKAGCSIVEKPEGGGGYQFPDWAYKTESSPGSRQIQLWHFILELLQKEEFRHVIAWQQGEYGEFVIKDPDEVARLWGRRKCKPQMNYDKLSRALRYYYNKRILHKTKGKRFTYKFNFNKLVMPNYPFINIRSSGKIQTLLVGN
The conditions noted are these: protein: recombinant; tags: N-terminal GST; dsDNA, one strand shown. In outline: as §1

The target in assay [18] is ETV6 (Homo sapiens, UniProt P41212 1-452). The settings on record: protein: recombinant; tags: N-terminal GST; dsDNA, one strand shown. In outline: as §1
Sequence of ETV6 (P41212 whole entry): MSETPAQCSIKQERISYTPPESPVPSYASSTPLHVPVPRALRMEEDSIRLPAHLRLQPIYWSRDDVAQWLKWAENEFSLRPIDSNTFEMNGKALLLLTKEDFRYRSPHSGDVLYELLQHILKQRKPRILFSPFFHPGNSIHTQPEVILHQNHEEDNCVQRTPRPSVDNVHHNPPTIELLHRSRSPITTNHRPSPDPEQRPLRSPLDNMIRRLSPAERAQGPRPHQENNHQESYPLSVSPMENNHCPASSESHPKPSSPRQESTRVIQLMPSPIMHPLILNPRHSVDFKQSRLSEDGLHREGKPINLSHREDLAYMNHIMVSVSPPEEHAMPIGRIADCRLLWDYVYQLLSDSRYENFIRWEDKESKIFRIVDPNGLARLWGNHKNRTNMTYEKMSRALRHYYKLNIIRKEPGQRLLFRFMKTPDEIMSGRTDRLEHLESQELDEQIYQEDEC

Sequence of ETV1 (P50549 whole entry): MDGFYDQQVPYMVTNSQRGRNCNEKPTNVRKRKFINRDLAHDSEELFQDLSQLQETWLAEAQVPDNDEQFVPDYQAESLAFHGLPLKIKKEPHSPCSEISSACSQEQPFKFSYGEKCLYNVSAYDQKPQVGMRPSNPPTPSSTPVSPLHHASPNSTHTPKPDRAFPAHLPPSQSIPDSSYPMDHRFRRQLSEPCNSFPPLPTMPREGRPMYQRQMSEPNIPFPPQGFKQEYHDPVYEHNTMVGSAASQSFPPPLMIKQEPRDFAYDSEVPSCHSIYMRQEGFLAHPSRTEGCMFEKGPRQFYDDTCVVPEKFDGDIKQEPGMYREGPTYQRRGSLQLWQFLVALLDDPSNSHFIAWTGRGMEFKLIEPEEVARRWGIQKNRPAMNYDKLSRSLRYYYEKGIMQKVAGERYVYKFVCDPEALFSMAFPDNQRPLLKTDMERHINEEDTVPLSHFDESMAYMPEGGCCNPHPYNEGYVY
Sequence of ETV5 (P41161 whole entry): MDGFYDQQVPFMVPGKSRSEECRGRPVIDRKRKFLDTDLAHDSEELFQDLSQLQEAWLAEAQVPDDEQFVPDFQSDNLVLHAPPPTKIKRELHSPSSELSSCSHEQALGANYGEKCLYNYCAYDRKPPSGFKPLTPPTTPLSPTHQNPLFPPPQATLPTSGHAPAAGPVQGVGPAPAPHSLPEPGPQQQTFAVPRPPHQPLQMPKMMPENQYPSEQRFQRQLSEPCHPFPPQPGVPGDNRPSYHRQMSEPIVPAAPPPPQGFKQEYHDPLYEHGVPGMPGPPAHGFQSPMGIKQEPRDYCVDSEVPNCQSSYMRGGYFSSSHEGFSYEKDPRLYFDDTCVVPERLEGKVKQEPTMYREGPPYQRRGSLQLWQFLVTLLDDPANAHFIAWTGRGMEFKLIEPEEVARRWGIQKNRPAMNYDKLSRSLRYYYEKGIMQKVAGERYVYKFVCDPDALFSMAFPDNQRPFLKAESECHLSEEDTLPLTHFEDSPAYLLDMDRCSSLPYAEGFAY
Sequence of ELF4 (Q99607 whole entry): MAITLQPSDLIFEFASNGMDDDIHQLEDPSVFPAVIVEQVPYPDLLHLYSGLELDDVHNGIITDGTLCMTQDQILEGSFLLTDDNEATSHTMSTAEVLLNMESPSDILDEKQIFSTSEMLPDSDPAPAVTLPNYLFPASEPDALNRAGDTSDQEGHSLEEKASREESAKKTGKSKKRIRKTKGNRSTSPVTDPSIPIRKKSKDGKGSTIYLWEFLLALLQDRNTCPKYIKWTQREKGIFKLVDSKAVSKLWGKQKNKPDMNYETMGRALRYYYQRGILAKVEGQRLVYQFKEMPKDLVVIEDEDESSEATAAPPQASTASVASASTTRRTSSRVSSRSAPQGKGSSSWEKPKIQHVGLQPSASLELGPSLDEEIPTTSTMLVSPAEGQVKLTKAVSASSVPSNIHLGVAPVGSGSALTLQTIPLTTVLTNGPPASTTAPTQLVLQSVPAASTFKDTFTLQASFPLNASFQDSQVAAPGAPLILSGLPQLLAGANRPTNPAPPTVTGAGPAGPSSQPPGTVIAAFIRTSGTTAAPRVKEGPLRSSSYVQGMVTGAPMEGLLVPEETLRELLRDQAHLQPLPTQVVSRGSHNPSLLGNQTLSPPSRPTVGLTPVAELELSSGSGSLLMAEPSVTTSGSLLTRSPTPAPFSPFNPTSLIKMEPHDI
Sequence of CRX (O43186 whole entry): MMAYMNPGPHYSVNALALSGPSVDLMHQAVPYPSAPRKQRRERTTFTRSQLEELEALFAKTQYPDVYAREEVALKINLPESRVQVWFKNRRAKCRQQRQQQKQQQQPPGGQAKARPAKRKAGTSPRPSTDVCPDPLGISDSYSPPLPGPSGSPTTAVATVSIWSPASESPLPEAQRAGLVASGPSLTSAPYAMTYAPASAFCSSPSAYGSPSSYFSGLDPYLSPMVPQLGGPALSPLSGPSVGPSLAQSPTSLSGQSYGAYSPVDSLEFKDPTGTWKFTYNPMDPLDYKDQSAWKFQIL

Regarding AGATCC, the binding signal in [1] was 1.14 fold enrichment (6-mer frequency, TF over GST control); in assay [2], 1.14 fold enrichment (6-mer frequency, TF over GST control); in assay [3], 1.11 fold enrichment (6-mer frequency, TF over GST control); in [4], 1.16 fold enrichment (6-mer frequency, TF over GST control); in [5], 1.14 fold enrichment (6-mer frequency, TF over GST control); in assay [6] it was 1.17 fold enrichment (6-mer frequency, TF over GST control). Further, the binding signal is 1.06 fold enrichment (6-mer frequency, TF over GST control) in assay [7]; 1.06 fold enrichment (6-mer frequency, TF over GST control) in assay [8]; 1.11 fold enrichment (6-mer frequency, TF over GST control) in [9]; 1.14 fold enrichment (6-mer frequency, TF over GST control) in [10]; 1.08 fold enrichment (6-mer frequency, TF over GST control) in assay [11]; 1.13 fold enrichment (6-mer frequency, TF over GST control) in assay [12]. Moreover, the binding signal in [13] is 1.2 fold enrichment (6-mer frequency, TF over GST control); in assay [14], 2.08 fold enrichment (6-mer frequency, TF over GST control); in assay [15] it was 1.03 fold enrichment (6-mer frequency, TF over GST control); in [16] it was 1.22 fold enrichment (6-mer frequency, TF over GST control); in [17], 1.21 fold enrichment (6-mer frequency, TF over GST control); in [18], 1.1 fold enrichment (6-mer frequency, TF over GST control).
